# Measurements published in PubChem BioAssay AID1626 (SRMLSC, 2009).
# In all, about 220,000 compounds went through this assay and about 2,000 (0.91%) were called active. Inconclusive results (about 2%) are left out. A selection follows. Results with a measured potency or affinity are listed apart. A number with no mark means an inactive call. Rule as the data show it: inconclusive = inhibition above about 80% without an active follow-up result; inactive = below that; test concentration not stated here.
# Assay: M. tuberculosis H37Rv growth inhibitors, H37Rv strain (AID 1626);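 also: bacteria incubated seven days before Alamar blue readout; 0% = bacteria only wells and 100% = bacteria with antibiotic wells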
# Settings: active compounds read high, concentration not given here
row,Structure (SMILES),inhibition
1,Cn1c(SCC(=O)O)nc2ccccc2c1=O,3.07%
2,CN1C(=O)C(=Cc2ccc(Sc3ccccc3)o2)C(=O)N(C)C1=O,41%
3,Cc1ccc(Sc2ccc(/C=C3/C(=O)NN(c4ccccc4)C3=O)o2)cc1,75.7%
4,CCCCc1nnc(NC(=O)CN2C(=O)c3ccccc3C2=O)s1,0.96%
5,CCOC(=O)COc1ccc(S(=O)(=O)N2CCN(c3ccc(F)cc3)CC2)cc1,8.22%
6,CN1CCN(C(=O)/C(=C\c2cccc([N+](=O)[O-])c2)NC(=O)c2cccs2)CC1,-3.33%
7,COc1ccc(CN(C(=O)c2ccc3c(c2)OCCO3)C(C(=O)NC2CCCCC2)c2ccc3ncccc3c2)cc1 (stereo not given),67.9%
8,O=C(NC1CCCCC1)C(c1ccc2ncccc2c1)N(Cc1ccco1)C(=O)c1ccc2c(c1)OCCO2 (stereo not given),13.5%
9,O=C(NC1CCCCC1)C(c1ccc2ncccc2c1)N(Cc1ccccc1)C(=O)c1cccs1 (stereo not given),40.5%
10,O=C(NC1CCCCC1)C(c1ccc2ncccc2c1)N(Cc1ccc2c(c1)OCO2)C(=O)c1cccs1 (stereo not given),8.94%
11,Cn1c(SCC(=O)N/N=C/c2cccnc2)nnc1-c1ccccc1,-5.36%
12,Cc1ccc(C(=O)OCC(=O)NC(C)C)cc1S(=O)(=O)N1CCOCC1,-1.79%
13,CN(Cc1ccccc1)S(=O)(=O)c1ccc(NC(=S)NC(=O)C(C)(C)C)cc1,9.18%
14,COc1cc(CN2CCCC(C(=O)c3ccc4c5c(cccc35)CC4)C2)cc(OC)c1O (stereo not given),-1.67%
15,CC(C)c1[nH]nc2c1C(c1ccco1)C(C#N)=C(N)O2 (stereo not given),-5.64%
16,O=C1CC(C(=O)O)C2(CCCC2)O1 (stereo not given),9.23%
17,Cc1ccc(N(CC(=O)NC2CCCC2)C(=O)CCCC(=O)Nc2ccccn2)cc1C,10%
18,COc1ccccc1Sc1nc(-c2ccccc2)ncc1OC,-2.36%
19,Clc1ccccc1Sc1ccc(-c2ccccn2)s1,-5.02%
20,COc1cnc(-c2ccccn2)nc1NC(C)C,75.4%
21,O=C(O)c1cnc(-c2ccccc2)nc1Sc1ccccc1Cl,1.01%
22,CC12CN3CC(C)(CN(C1)C3c1cccnc1)C2=O (stereo not given),-0.26%
23,O=C(NC(=S)NCCN1CCOCC1)c1ccccc1,-16.1%
24,CCOC(=O)C1CCCN(C(=O)c2ccc([N+](=O)[O-])c(C)c2)C1 (stereo not given),-2.07%
25,CCOC(=O)C1CCCN(c2cc(NCCCO)c([N+](=O)[O-])c3nonc23)C1 (stereo not given),1.76%
